# WT yeast gro inh: growth inhibition of WT yeast, mitochondrial fusion screen; 190,000 compounds, 2.1% hits; inhibition, % at 10 µM; mitochondrial fusion phenotypic screen, WT strain; in the data active = inhibition above about 58%; tested in S. cerevisiae
# Cl transport mod: modulators of human KCC2 chloride dependent transport; AID 1456; B-score of Tl+ flux slope (higher = more flux/activation; lower = inhibition) at 10 µM; KCC2 cells, thallium flux FluoZin-2 fluorescence; 190,000 compounds, 2.2% hits; Q9H2X9;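 active = thallium flux slope and its plate-corrected score both differing from the plate sample mean at a set confidence after two filtering rounds, in either direction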;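 also: slope of fluorescence scaled to starting intensity during 10 to 20 s after thallium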
# Target sequence (Q9H2X9 whole entry, looked up): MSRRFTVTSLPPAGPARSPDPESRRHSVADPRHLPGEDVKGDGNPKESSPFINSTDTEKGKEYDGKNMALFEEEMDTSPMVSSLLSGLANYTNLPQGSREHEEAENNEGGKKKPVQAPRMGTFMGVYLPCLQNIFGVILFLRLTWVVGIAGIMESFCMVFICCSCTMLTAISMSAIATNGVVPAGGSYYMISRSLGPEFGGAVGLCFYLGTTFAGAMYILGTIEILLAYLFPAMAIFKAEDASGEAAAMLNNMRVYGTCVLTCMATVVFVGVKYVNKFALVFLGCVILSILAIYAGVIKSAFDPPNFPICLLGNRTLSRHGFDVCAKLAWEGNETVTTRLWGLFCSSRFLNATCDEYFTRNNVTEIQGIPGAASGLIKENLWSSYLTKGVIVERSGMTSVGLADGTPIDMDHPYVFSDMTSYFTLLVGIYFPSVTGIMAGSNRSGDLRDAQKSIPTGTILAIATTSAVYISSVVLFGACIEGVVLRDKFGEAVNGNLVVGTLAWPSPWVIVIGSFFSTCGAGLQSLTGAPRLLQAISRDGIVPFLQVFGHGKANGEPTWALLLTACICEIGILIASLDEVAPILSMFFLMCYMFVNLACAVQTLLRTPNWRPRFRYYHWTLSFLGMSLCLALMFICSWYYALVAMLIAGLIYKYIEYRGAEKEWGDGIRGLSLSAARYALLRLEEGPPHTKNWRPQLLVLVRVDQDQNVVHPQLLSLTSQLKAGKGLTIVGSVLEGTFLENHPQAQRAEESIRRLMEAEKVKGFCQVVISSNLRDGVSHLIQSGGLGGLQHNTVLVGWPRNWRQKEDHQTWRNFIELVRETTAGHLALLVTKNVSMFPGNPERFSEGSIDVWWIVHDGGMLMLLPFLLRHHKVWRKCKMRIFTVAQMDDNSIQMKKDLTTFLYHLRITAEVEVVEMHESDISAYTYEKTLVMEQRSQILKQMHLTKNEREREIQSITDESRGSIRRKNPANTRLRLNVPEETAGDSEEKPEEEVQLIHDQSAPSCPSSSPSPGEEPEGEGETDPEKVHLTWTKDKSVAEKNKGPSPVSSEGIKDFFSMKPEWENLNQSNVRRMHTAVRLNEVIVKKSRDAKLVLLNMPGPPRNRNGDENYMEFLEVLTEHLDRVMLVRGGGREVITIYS
# ROMK mod: modulators of human ROMK potassium channel; P48048; Tet-inducible ROMK, thallium flux fluorescence; actives lie on both sides; B-score at 10 µM; 130,000 compounds, 2% hits;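 active = signal ratio slope over the read window, or its plate-corrected B-score, at least 3 SD from the plate mean, either direction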;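 also: B-score of the F/F0 ratio slope over 7 to 12 s after thallium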
# Calpain2 inh: inhibitors of pig calpain II; AID 1236; purified calpain II, fluorogenic peptide substrate, 30 min; 220,000 compounds, 0.37% hits; inhibition, % at 16 µM;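 active = inhibition above about 50%, limit read from the data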
# Lmaj promast: reduces viability of Leishmania major promastigotes. resazurin fluorescence viability. inhibition, % at 10 µM. 200,000 compounds, 9% hits. AID 1063; in the data active = inhibition above about 50%;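 also: promastigotes grown with compound for 44 hours at 28 °C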
# KCC2 secondary: KCC2 (human) modulation, secondary assay | shares compounds with Cl transport mod | HEK293-KCC2, thallium flux, FluoZin2 fluorescence; active compounds read high | normalised thallium flux (F/F0 slope) at 10 µM | 3,700 compounds, 15% hits | AID 1713;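 active = thallium flux slope above the same plate's solvent-only control mean plus 3 SD; inconclusive = the two replicate wells disagree; inactive = no significant difference from solvent-only control wells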
# KCC2 bumet counter: bumetanide-insensitive thallium flux in KCC2 cells with ouabain, counter-screen; shares compounds with Cl transport mod; HEK293-KCC2 + bumetanide/ouabain, thallium flux FluoZin2; active compounds read high; normalized thallium flux at 10 µM; 3,700 compounds, 49% hits; AID 1714;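 active = thallium entry rate above the same plate's blocked-transporter control wells by more than 3 SD; inconclusive = the two repeat wells disagree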;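 also: raw slope of fluorescence over initial fluorescence between 10 and 20 s after thallium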
# KCC2 secondary2: confirmation of human KCC2 transport modulators; shares compounds with Cl transport mod; HEK293-KCC2, thallium flux FluoZin2 fluorescence; actives lie on both sides; F/F0 rise rate, 10–20 s post-thallium; normalized thallium flux at 10 µM; 3,700 compounds, 23% hits;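 active = thallium flux slope more than 3 SD above or below the plate's solvent-only control mean, mostly below; inconclusive = the two repeat wells disagreed; inactive = no significant shift from solvent-only controls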;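 also: raw slope with 0.1% DMSO as baseline and bumetanide as block control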
# HEK293 Tl flux: parental HEK flux effect, counter-screen. shares compounds with Cl transport mod. HEK293 parental cells, thallium flux FluoZin2, ouabain; baseline-ratio fluorescence slope, 10–20 s after thallium. thallium flux rate (normalised fluorescence) at 10 µM. 3,700 compounds, 46% hits;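 active = thallium flux rate significantly above the same plate's solvent-only control wells, beyond their mean plus 3 SD; inconclusive = the two replicate wells gave conflicting results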
# KCC2 retest ouab: modulates human KCC2 on retest with ouabain; 3,700 compounds, 48% hits; shares compounds with Cl transport mod; raw Tl+ flux slope (below DMSO = inhibition, above = activation) at 10 µM; HEK293-KCC2, thallium flux FluoZin2 fluorescence; bidirectional: low = inhibitor, high = activator;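 active = thallium flux slope beyond 3 SD from same-plate DMSO control mean in most replicates, usually higher, sometimes lower; inconclusive = repeat tests gave conflicting results; inactive = no significant difference from controls in most replicates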;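 also: slope of initial-normalized fluorescence between seconds 10 and 20 after thallium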
# HEK293 Tl flux2: counter-screen for KCC2 modulators: effect in parental HEK293 cells; shares compounds with Cl transport mod; thallium flux FluoZin-2 fluorescence slope; thallium flux slope at 10 µM; 3,700 compounds, 33% hits;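 active = thallium flux slope above the same plate's solvent-control mean plus 3 SD in both duplicate wells; inconclusive = duplicate wells that disagreed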;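 also: run without ouabain in cells lacking the KCC2 cotransporter; slope of fluorescence scaled to its starting value between 10 and 20 s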
# Active calls of the source: *; ? = inconclusive; nt = no result shown. An excerpt weighted towards active compounds, which were near 12% of everything screened.
SMILES,WT yeast gro inh,Cl transport mod,ROMK mod,Calpain2 inh,Lmaj promast,KCC2 secondary,KCC2 bumet counter,KCC2 secondary2,HEK293 Tl flux,KCC2 retest ouab,HEK293 Tl flux2
CCOC(=O)C1=C(Cc2ccc(OC)cc2)C(=O)c2ccccc2C1=O,21,6.6*,nt,25,24,0.0076,0.0082*,0.03,0.011*,0.018,?
c1ccc2ncc(-n3cnnn3)cc2c1,9,3*,0.013,-9,-6,0.01,0.0066,0.036,0.0083,0.022,0.01
O=C(c1ccc2ccccc2c1)N1CCN(c2ccc(O)cc2)CC1,21,-3.7*,nt,-37,90*,0.01,0.0062,0.033,0.0082,0.019,0.012
O=c1c2ccccc2nc(-c2ccc(Cl)c(Cl)c2)n1O,-11,35*,1.7,2,-13,0.018*,0.11*,?,0.062*,0.083*,0.023*
COc1ccc(C2(CNS(=O)(=O)c3ccc(C)cc3)CCOCC2)cc1,nt,nt,nt,-6,nt,nt,nt,nt,nt,nt,nt
CCn1nc(C)c(NC(=O)CCSc2nc(-c3ccco3)cc(C(F)(F)F)n2)c1C,13,-0.17,nt,-18,2,nt,nt,nt,nt,nt,nt
N#Cc1ccccc1CSc1nc2ccc(NC(=O)c3ccccc3C(=O)O)cc2s1,-15,-3.6*,1.1,-60,-8,0.0078,0.005,0.037,0.0037,0.017*,0.01
COc1ccc(Cc2nc(-c3cccs3)no2)cc1,0,0.03,-0.52,0,1,nt,nt,nt,nt,nt,nt
O=C(NC(=S)Nc1ccc(Oc2ccccc2)cc1)c1ccc(Cl)cc1,24,31*,0.15,-19,0,0.0066,0.022*,?,0.016*,0.028*,0.014*
CC(C)COC(=O)NCC12C=CC(O1)C1C(=O)N(c3ccc(Cl)cc3)C(=O)C12 (centres undefined),-6,0.05,nt,-8,-9,nt,nt,nt,nt,nt,nt
O=C(NCC1CCCO1)c1ccc(N2CCCCC2)nc1 (centres undefined),-34,nt,nt,-8,-3,nt,nt,nt,nt,nt,nt
CCc1ccc(NC(=S)/N=C(\N)Nc2nc(C)c3cc(CC)ccc3n2)cc1,43,0.29,-0.081,-24,22,nt,nt,nt,nt,nt,nt
CCN(Cc1ccccc1)C(=O)c1cc(COc2c(F)cccc2F)on1,nt,-4.7*,nt,26,nt,0.0061,0.0045,0.031,0.0066,0.014*,?
CC1=NN(C(=O)CCc2ccc3c(c2)OCO3)C(O)(C(F)(F)F)C1 (centres undefined),2,-0.72,1.8,-10,-5,nt,nt,nt,nt,nt,nt
O=S(=O)(NC(=S)NC1CCCCC1)c1ccc(Br)cc1,7,11*,0.068,-25,-9,0.012*,0.028*,0.031,0.023*,0.033*,0.012*
O=C(CSc1nc(-c2ccc(F)cc2)cs1)N1CCN(C(=O)c2ccco2)CC1,10,-3.1*,nt,-54,-11,0.0074,0.0061,0.029,0.0061,0.015*,0.009
N#Cc1nc(Cc2cccc3ccccc23)oc1NCCCN1CCOCC1,-4,-5.6*,-3.6,-12,20,?,0.0054,0.03,0.0067,0.014*,0.011*
CN(C(=S)NC(=O)C1(C)CC1(Cl)Cl)c1ccccc1 (centres undefined),-4,5.1*,0.38,13,-4,0.022*,0.026*,?,0.02*,0.027*,0.02*
NC(=S)NNC(=O)C12CC3CC(CC(C3)C1)C2,-6,1.7,-0.3,4,-7,nt,nt,nt,nt,nt,nt
O=C(CCSc1ccccc1)Nc1ccc(S(=O)(=O)N2CCOCC2)cc1,18,-0.77,-0.72,-27,-14,nt,nt,nt,nt,nt,nt
CC1CC(C)CN(S(=O)(=O)c2ccc(C(=O)Nc3nnc(-c4cccs4)o3)cc2)C1 (centres undefined),54,12*,0.86,-431,100*,0.0056,0.032*,0.041*,0.025*,0.034*,0.024*
COc1ccc(-c2cc(=O)oc(-c3cccc(C)c3)n2)cc1,nt,-0.33,nt,20,nt,nt,nt,nt,nt,nt,nt
O=C(CSc1ncccn1)N/N=C/c1cccs1,-7,4.5*,-0.28,-30,-3,0.0077,0.0062,0.029,0.007,0.02,0.0092
COC(=O)c1ccc(CSc2ncnc3sc(C)c(C)c23)o1,4,51*,-1.3,-10,-4,0.011*,0.1*,0.07*,0.064*,0.084*,0.05*
CCCCC(=O)N1C/C=C\C(c2ccc(OC)cc2)N(Cc2ccc(F)cc2)C(=O)C1 (centres undefined),nt,-2.8*,nt,0,nt,0.0088,0.005,0.033,0.0076,0.019,0.011
SMILES,WT yeast gro inh,Cl transport mod,ROMK mod,Calpain2 inh,Lmaj promast,KCC2 secondary,KCC2 bumet counter,KCC2 secondary2,HEK293 Tl flux,KCC2 retest ouab,HEK293 Tl flux2
CC(=O)c1cccc(NC(=S)NC(=O)c2ccccc2Cl)c1,7,5.4*,nt,27,-1,0.008,0.026*,0.034,0.017*,0.028*,0.013*
CN(C)c1nc(SCc2ccccc2Cl)nc2c1CCCC2,76,nt,nt,0,2,nt,nt,nt,nt,nt,nt
c1ccc2c(NCC3CCCO3)nc(N3CCOCC3)nc2c1 (centres undefined),0,nt,0.4,-268,9,nt,nt,nt,nt,nt,nt
Cc1onc(-c2ccccc2)c1C(=O)NNC(=S)NC(=O)/C=C/c1cccs1,-20,6.7*,nt,-76,-2,0.0067,0.027*,?,0.016*,0.03*,0.018*
Cc1ccccc1NC(=S)N(CCCN1CCOCC1)Cc1cccnc1,1,0.83,-0.25,-2,5,nt,nt,nt,nt,nt,nt
N#Cc1ccc(C23CC4(C2)[C@H](CN(Cc2ccc(-c5ccccc5)cc2)[C@@H]4c2ccccc2)C3c2ccccc2)cc1 (some centres undefined),nt,3.7*,nt,-34,nt,0.015,0.0049,0.026,0.0075,0.016,0.01
Cc1oc(-c2ccccc2)nc1CS(=O)CC(=O)N1CCc2ccccc2C1 (centres undefined),-2,nt,nt,-6,-3,0.0054,?,0.024*,0.0073,?,0.0097
Cn1cc([N+](=O)[O-])c(C(=O)Nc2ccc(-c3nc4ccccc4o3)cc2)n1,nt,0.91,nt,-15,nt,nt,nt,nt,nt,nt,nt
